Inconclusive results are not listed. Active and inactive are the calls of the source. Calls come from the whole dose curve; as a rule, active = well fitted curve in the direction sought with a large enough effect; inconclusive = small, poorly fitted or top-dose-only effect, or another doubt; inactive = no such curve, though single readings can be large; an effect the other way counts as inactive or inconclusive.
Experiments:
[1] = qHTS of pediatric cancer cell lines to identify multiple opportunities for drug repurposing: Primary screen for NB1643 cells (AID 1347099); note: nearly all actives have a fitted effect of over 50% in size
How it was run: (§1)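 Readout: CellTiter-Glo luminescence, 48 h treatment. Controls DMSO (neutral) and bortezomib 2.3 µM final (positive). Potency and efficacy taken from primary-screen concentration-response curves.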

[2] = qHTS of pediatric cancer cell lines to identify multiple opportunities for drug repurposing: Primary screen for LAN-5 cells (AID 1347100)
How it was run: (§2)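 Cells (500-1,000/well) rested 5 h, then received compounds for 48 h; metabolically active cells were measured by CellTiter-Glo luminescence. Final concentrations spanned up to 46 µM (MIPE, 11-point) or 0.59 nM-46 µM (NPC, 8-point) in primary screens, 11-point in follow-ups.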

[3] = qHTS of pediatric cancer cell lines to identify multiple opportunities for drug repurposing: Primary screen for Rh18 cells (AID 1347102); note: nearly all actives have a fitted effect of over 65% in size
How it was run: as §2

[4] = qHTS of pediatric cancer cell lines to identify multiple opportunities for drug repurposing: Primary screen for OHS-50 cells (AID 1347103); note: nearly all actives have a fitted effect of over 40% in size
How it was run: as §2

[5] = qHTS of pediatric cancer cell lines to identify multiple opportunities for drug repurposing: Primary screen for RD cells (AID 1347104); note: nearly all actives have a fitted effect of over 55% in size
How it was run: as §1

[6] = qHTS of pediatric cancer cell lines to identify multiple opportunities for drug repurposing: Primary screen for Rh30 cells (AID 1347107); note: nearly all actives have a fitted effect of over 75% in size
How it was run: as §2

[7] = qHTS of pediatric cancer cell lines to identify multiple opportunities for drug repurposing: Primary screen for Rh41 cells (AID 1347108); note: nearly all actives have a fitted effect of over 70% in size
How it was run: as §1

[8] = qHTS of pediatric cancer cell lines to identify multiple opportunities for drug repurposing: Confirmatory screen for NB1643 cells (AID 1347109); note: nearly all actives have a fitted effect of over 45% in size
How it was run: as §2

[9] = qHTS of pediatric cancer cell lines to identify multiple opportunities for drug repurposing: Confirmatory screen for A673 cells (AID 1347110);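 note: cells exposed to compound for 48 h before the viability read; nearly all actives have a fitted effect of over 65% in size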
How it was run: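 Concentration-response curves came straight from titrations: 11 points (0.78 nM to 46 µM) for MIPE and several concentrations (0.59 nM to 46 µM) for NPC in primary, 11 points in follow-up. Readout: ATP luminescence at 48 h.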

[10] = qHTS of pediatric cancer cell lines to identify multiple opportunities for drug repurposing: Confirmatory screen for SK-N-MC cells (AID 1347111);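 note: cells exposed to compound for 48 h before the readout; nearly all actives have a fitted effect of over 70% in size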
How it was run: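 Seed 500-1,000 cells/well; rest 5 h at 37 degrees C. Pin-transfer compounds, 11-point titration. Incubate 48 h. Add CellTiter-Glo, 15 min RT, read luminescence.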

[11] = qHTS of pediatric cancer cell lines to identify multiple opportunities for drug repurposing: Confirmatory screen for BT-12 cells (AID 1347112); note: nearly all actives have a fitted effect of over 55% in size
How it was run: as §2

[12] = qHTS of pediatric cancer cell lines to identify multiple opportunities for drug repurposing: Confirmatory screen for LAN-5 cells (AID 1347113); note: nearly all actives have a fitted effect of over 65% in size
How it was run: as §2

[13] = qHTS of pediatric cancer cell lines to identify multiple opportunities for drug repurposing: Confirmatory screen for DAOY cells (AID 1347114); note: nearly all actives have a fitted effect of over 65% in size
How it was run: (§3)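 Viability measured as metabolically active cells via CellTiter-Glo luminescence following 48 hours of compound exposure, 11-point dilutions in confirmatory testing. 500-1,000 cells/well plated 5 hours before dosing; controls were DMSO and 2.3 µM bortezomib.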

[14] = qHTS of pediatric cancer cell lines to identify multiple opportunities for drug repurposing: Confirmatory screen for NB-EBc1 cells (AID 1347115);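 note: cells exposed to compound for 48 h before the viability read; nearly all actives have a fitted effect of over 45% in size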
How it was run: as §2

[15] = qHTS of pediatric cancer cell lines to identify multiple opportunities for drug repurposing: Confirmatory screen for TC32 cells (AID 1347118)
How it was run: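 Luminescent ATP read-out (CellTiter-Glo) of metabolically active TC32 cells after 48 h exposure. Concentration-response curves came from 11-point (MIPE, 0.78 nM–46 µM) or 8-point (NPC, 0.59 nM–46 µM) primary titrations; follow-up used 11 points.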

[16] = qHTS of pediatric cancer cell lines to identify multiple opportunities for drug repurposing: Primary screen for MG 63 (6-TG R) cells (AID 1347105); note: nearly all actives have a fitted effect of over 50% in size
How it was run: as §1

[17] = qHTS of pediatric cancer cell lines to identify multiple opportunities for drug repurposing: Primary screen for control Hh wild type fibroblast cells (AID 1347106); note: nearly all actives have a fitted effect of over 55% in size
How it was run: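 Viability after 48 h compound treatment at 37C, 500-1,000 cells/well, read as ATP luminescence with CellTiter-Glo. Primary screens used 11-point (MIPE, 0.78 nM-46 µM) or 8-point (NPC, 0.59 nM-46 µM) final concentrations; follow-up screens used 11-point dilutions.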

[18] = qHTS of pediatric cancer cell lines to identify multiple opportunities for drug repurposing: Primary screen for BT-12 cells (AID 1347101); note: nearly all actives have a fitted effect of over 25% in size
How it was run: as §2

[19] = qHTS of pediatric cancer cell lines to identify multiple opportunities for drug repurposing: Confirmatory screen for SJ-GBM2 cells (AID 1347116); note: nearly all actives have a fitted effect of over 60% in size
How it was run: as §3

[20] = qHTS of pediatric cancer cell lines to identify multiple opportunities for drug repurposing: Confirmatory screen for BT-37 cells (AID 1347117); note: nearly all actives have a fitted effect of over 55% in size
How it was run: as §2

Measured: Potency
Potency is the fitted concentration of half-maximal effect.

CN(C)CC[C@H](CSc1ccccc1)Nc1ccc(S(=O)(=O)NC(=O)c2ccc(N3CCN(Cc4ccccc4-c4ccc(Cl)cc4)CC3)cc2)cc1[N+](=O)[O-]
inactive: [11]
active: [1] 0.0187 µM | [2] 0.0209 µM | [3] 0.187 µM | [4] 6.85 µM | [5] 5.9 µM | [6] 11.8 µM | [7] 11.8 µM | [8] 0.414 µM | [9] 14.7 µM | [10] 3.69 µM | [12] 0.414 µM | [13] 16.5 µM | [14] 8.27 µM | [15] 20.8 µM

CC(C)Oc1cc(Nc2nc(N[C@@H](C)c3ccc(F)cn3)ncc2Cl)[nH]n1
active: [1] 1.48 µM | [2] 2.35 µM | [3] 5.26 µM | [4] 21.7 µM | [5] 13.2 µM | [16] 5.9 µM | [6] 8.33 µM | [7] 5.26 µM
inactive: [17]

O=C(O)C1=CO[C@@H](O[C@@H]2O[C@H](CO)[C@H](O)[C@H](O)[C@H]2O)[C@@H]2C(CO)=CC[C@H]12
inactive: [1] | [2] | [3] | [4] | [5] | [16] | [17] | [6] | [7]

CC(C)(C)c1[nH]cnc1C=c1[nH]c(=O)c(=Cc2ccccc2)[nH]c1=O
inactive: [17] | [19] inactive [at 0.556 µM]
active: [1] 48.1 µM | [2] 0.001 µM | [18] 0.0111 µM | [4] 35.2 µM | [5] 34 µM | [8] 0.0114 µM | [9] 0.032 µM | [10] 0.0101 µM | [11] 0.202 µM | [12] 0.0114 µM | [13] 0.018 µM | [14] 0.018 µM | [20] 0.0143 µM | [15] 0.0101 µM

Fc1ccc(CNc2ncnc3ccc(F)cc23)cc1
active: [4] 6.85 µM
inactive: [1] | [2] | [3] | [16] | [17]

CN1[C@H]2CC[C@H]1CC(OC(=O)c1c[nH]c3ccccc13)C2 (some centres not stated)
inactive: [2] | [18] | [5] | [16] | [6]
active: [1] 23.5 µM

CC(C)(F)C[C@H](N[C@@H](c1ccc(-c2ccc(S(C)(=O)=O)cc2)cc1)C(F)(F)F)C(=O)NC1(C#N)CC1
inactive: [1] | [2] | [18] | [16] | [17] | [6]

Cc1cccc2c1CC[C@H](CN1CCC(c3c(Cl)cccc3Cl)CC1)C[C@@H]2O
inactive: [1] | [3] | [16] | [17] | [6]
active: [2] 18.7 µM | [4] 5.44 µM | [5] 33.2 µM

CCCCN(CCCC)CC(O)c1cc(Cl)cc2c1-c1ccc(Cl)cc1C2=Cc1ccc(Cl)cc1 (configuration not stated)
inactive: [1] | [2] | [3] | [4] | [16] | [17] | [6] | [7]

COc1ccc(C=CC(=O)Nc2ccccc2C(=O)O)cc1OC
active: [1] 5.9 µM
inactive: [2] | [3] | [4] | [16] | [17] | [7]

CC(C)c1c(C(=O)Nc2ccccc2)c(-c2ccccc2)c(-c2ccc(F)cc2)n1CC[C@H](O)C[C@@H](O)CC(=O)O
inactive: [2] | [5] | [17]
active: [1] 20.9 µM | [3] 20.9 µM | [4] 19.3 µM | [16] 14.8 µM

COc1ccc(-c2ccc3ncc4c(c3c2)n(-c2ccc(N3CCNCC3)c(C(F)(F)F)c2)c(=O)n4C)cn1
active: [1] 0.264 µM | [2] 0.166 µM | [3] 0.0418 µM | [4] 0.0054 µM | [5] 0.743 µM | [16] 0.0047 µM | [17] 2.09 µM | [6] 1.87 µM | [7] 0.0235 µM | [8] 1.04 µM | [9] 0.131 µM | [10] 0.0827 µM | [11] 7.37 µM | [13] 2.33 µM | [14] 0.928 µM | [19] 0.465 µM | [20] 0.208 µM | [15] 0.0329 µM

Oc1cc(O)cc(C=Cc2ccc(O)c(O)c2)c1
inactive: [17]
active: [1] 20.9 µM | [2] 13.2 µM | [18] 24.3 µM | [4] 19.3 µM

c1cc(OCCN2CCCCC2)cc(-c2n[nH]c3ccc(-c4ncn[nH]4)cc23)c1
inactive: [3] | [5] | [16] | [17] | [6] | [7]
active: [1] 5.9 µM | [2] 14.8 µM | [4] 6.85 µM

N#Cc1c(N(CC(=O)O)CC(=O)O)sc(C(=O)O)c1CC(=O)O
inactive: [1] | [2] | [3] | [4] | [5] | [16] | [6] | [7]

— PubChem BioAssay (NCATS)
